From ChEMBL document CHEMBL4296183, “CO-ADD screening of NIH NCI Natural Product Set III” (2020)

The compounds below were run on Staphylococcus aureus (assay: Antibacterial activity against Staphylococcus aureus MRSA ATCC 43300 (CO-ADD:GP_020); MIC in CAMBH media using NBS plates, by Resazurin F(560/590)). Conditions: Concentration 20 uM, ASSAY_TEST Inhibition of Bacterial Growth, detection method Resazurin, Fluorescence (ex560/em590), MEDIA CAMHB, plate type 384well, CORNING #3640, time 18 hr.
Type: functional

Row | SMILES | Inhibition
1 | COC(=O)C1C2CC3c4[nH]c5cc(OC)ccc5c4CCN3CC2CC(OC(=O)CCc2cc(OC)c(OC)c(OC)c2)C1OC (configuration not stated) | 8.41%
2 | CN1CCc2cc3c(cc2C(=O)Cc2ccc4c(c2C1)OCO4)OCO3.Cl [PROTOPINE HYDROCHLORIDE] | 14.82%
3 | CC(C)=CC(=O)OC1C2C(C)C(=O)OC2C(O)C(C)C2C=CC(=O)C21C (configuration not stated) | 8.65%
4 | CC1(C)CCCC2(C)C3=C(CCC12)C(=O)OC3 (configuration not stated) | 10.53%
5 | CC(=O)CCCCn1c(=O)c2c(ncn2C)n(C)c1=O [PENTOXIFYLLINE] | 0.21%
6 | COC(=O)NC1C(C)OC(OC2C/C=C(/C)C3C=CC4C(OC5CC(OC6CCC(OC7CC(O)C(OC8CCC(O)C(C)O8)C(C)O7)C(C)O6)C(OC(C)=O)C(C)O5)C(C)CC(C)C4C3(C)/C(O)=C3/C(=O)OC4(CC(C=O)=CC(O)C4/C=C\2C)C3=O)CC1(C)[N+](=O)[O-] (configuration not stated) | -21.61%
7 | COc1cc2c3c(c4ccc(OC)c(OC)c4c2cc1OC)CN1CCC[C@@H]1C3 [TYLOCREBRINE] | 23.41%
8 | CC(=O)C1CCCC(=O)/C=C/C(=O)O1 (configuration not stated) | -2.82%
9 | C=C1C(=O)OC2CC3(C)CCCC(C)C3=CC12 (configuration not stated) | 9.16%
10 | CC(C)=CCc1c2c(c3occ(-c4ccc(O)c(O)c4)c(=O)c3c1O)C=CC(C)(C)O2 [POMIFERIN] | 6.8%
11 | CCC1NC(=O)C(NC(=O)c2ncccc2O)C(C)OC(=O)C(c2ccccc2)NC(=O)C2CC(=O)CCN2C(=O)C(Cc2ccccc2)N(C)C(=O)C2CCCN2C1=O (configuration not stated) | 3.19%
12 | C[C@@H]1C(=O)C[C@H]2C(C)(C)CCC[C@]2(C)[C@@]1(O)CCc1ccoc1 | -11.22%

What follows are compounds tested on Acinetobacter baumannii (assay: Antibacterial activity against Acinetobacter baumannii ATCC 19606 (CO-ADD:GN_034); MIC in CAMBH media using NBS plates, by Resazurin F(560/590)). Conditions: Concentration 20 uM, ASSAY_TEST Inhibition of Bacterial Growth, detection method Resazurin, Fluorescence (ex560/em590), MEDIA CAMHB, plate type 384well, CORNING #3640, time 18 hr.
Type: functional

Row | SMILES | Inhibition
13 | CC(=O)O.COc1ccc2c(=O)oc3c(OC)cc(CCN(C)C)c4c(=O)oc1c2c34 | -7.25%
14 | COc1cc(C)c2c(c1C=O)Oc1c(c(C)c(O)c3c1C(O)OC3=O)OC2=O (configuration not stated) [STICTIC ACID] | -4.46%
15 | CC1(C)C(=O)N2c3ccccc3C3(CC(N4C(=O)c5ccccc5C4=O)C(=O)O3)C2N1C(=O)OCc1ccccc1 (configuration not stated) | -16.59%
16 | COc1c2occc2cc2ccc(=O)oc12 [METHOXSALEN] | -6.09%
17 | C=C1C(=O)OC2CC(C)C3(O)CCC(=O)C3(C)CC12 (configuration not stated) | -10.29%
18 | COc1ccc2c(c1OC)C(=O)O[C@@H]2[C@H]1c2c(cc3c(c2OC)OCO3)CCN1C [NOSCAPINE] | -5.12%
19 | CC(C)CC1NC(=O)C(C(C)C)NC(=O)CC(C)COC(=O)C(CC(C)C)N(C)C(=O)C(C(C)C)NC(=O)C(C(C)C)OC1=O (configuration not stated) | 3.02%
20 | COc1c2occc2c(OC)c2c(=O)cc(C)oc12 [KHELLIN] | -0.82%
21 | CCCCCc1cc(O)cc2c1Oc1cc(O)cc(C(=O)CCCC)c1C(=O)O2 | -18.85%
22 | CC(=O)Oc1ccc2ccc(=O)oc2c1OC(C)=O | -10.5%
23 | O=c1oc2c(O)c(O)cc3c(=O)oc4c(O)c(O)cc1c4c23 [ELLAGIC ACID] | -6.11%
24 | COC(=O)[C@@H]1[C@H]2C[C@@H]3c4[nH]c5ccccc5c4CCN3C[C@@H]2CC[C@@H]1O | -4.53%
25 | COc1cc([C@@H]2c3cc4c(cc3[C@@H](OC3OC5CO[C@@H](c6cccs6)OC5C(O)C3O)[C@H]3COC(=O)[C@H]23)OCO4)cc(OC)c1O (some centres not stated) | -1.54%
26 | COC(=O)C1C2CC3c4[nH]c5cc(OC)ccc5c4CCN3CC2CC(OC(=O)CCc2cc(OC)c(OC)c(OC)c2)C1OC (configuration not stated) | -10.91%
27 | CN1CCc2cc3c(cc2C(=O)Cc2ccc4c(c2C1)OCO4)OCO3.Cl [PROTOPINE HYDROCHLORIDE] | -4.7%
28 | CC(C)=CC(=O)OC1C2C(C)C(=O)OC2C(O)C(C)C2C=CC(=O)C21C (configuration not stated) | -2.16%
29 | CC1(C)CCCC2(C)C3=C(CCC12)C(=O)OC3 (configuration not stated) | -0.35%
30 | CC(=O)CCCCn1c(=O)c2c(ncn2C)n(C)c1=O [PENTOXIFYLLINE] | 0.79%
31 | COC(=O)NC1C(C)OC(OC2C/C=C(/C)C3C=CC4C(OC5CC(OC6CCC(OC7CC(O)C(OC8CCC(O)C(C)O8)C(C)O7)C(C)O6)C(OC(C)=O)C(C)O5)C(C)CC(C)C4C3(C)/C(O)=C3/C(=O)OC4(CC(C=O)=CC(O)C4/C=C\2C)C3=O)CC1(C)[N+](=O)[O-] (configuration not stated) | -13.61%
32 | COc1cc2c3c(c4ccc(OC)c(OC)c4c2cc1OC)CN1CCC[C@@H]1C3 [TYLOCREBRINE] | -4.59%
33 | CC(=O)C1CCCC(=O)/C=C/C(=O)O1 (configuration not stated) | -9.57%
34 | C=C1C(=O)OC2CC3(C)CCCC(C)C3=CC12 (configuration not stated) | -5.59%
35 | CC(C)=CCc1c2c(c3occ(-c4ccc(O)c(O)c4)c(=O)c3c1O)C=CC(C)(C)O2 [POMIFERIN] | 23.27%
36 | CCC1NC(=O)C(NC(=O)c2ncccc2O)C(C)OC(=O)C(c2ccccc2)NC(=O)C2CC(=O)CCN2C(=O)C(Cc2ccccc2)N(C)C(=O)C2CCCN2C1=O (configuration not stated) | -3.49%
37 | C[C@@H]1C(=O)C[C@H]2C(C)(C)CCC[C@]2(C)[C@@]1(O)CCc1ccoc1 | -8.38%
